Our source for the growth values is PubChem BioAssay (NCI).

What all share (assay): NCI-60 one-dose screen, 48 h (100 = growth as untreated, 0 = no growth, -100 = all killed)
Common to all, as to conditions: 10 µM unless noted

Test [1] deals with HCT-15 colon.
Test [2] deals with HT29 colon.
Test [3] deals with SNB-19 CNS.
Test [4] deals with U251 CNS.
Test [5] relates to PC-3 prostate.
The subject of test [6] is SK-MEL-5 melanoma.
Test [7] concerns UACC-62 melanoma.
Test [8] relates to SK-MEL-28 melanoma.
Test [9] deals with SK-MEL-2 melanoma.
In test [10] the test system is EKVX NSCLC.
The subject of test [11] is SN12C renal.
Test [12] concerns UO-31 renal.
For test [13], the system named is TK-10 renal.
Test [14] relates to ACHN renal.
For test [15], the system named is CAKI-1 renal.
Test [16] concerns A498 renal.
In test [17] the test system is CCRF-CEM leukemia.
The subject of test [18] is MOLT-4 leukemia.
In test [19] the test system is LOX IMVI melanoma.

About 83,000 compounds went through this panel and 20% of them were active in at least one assay; those are over-represented in the sample as a whole.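 Plates (96-well) were seeded with cells, treated with compound at one concentration, and incubated for 48 hours before percent growth was determined.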 Unmarked numbers belong to inactive results. Active and inactive are the calls of the source. Rule for the calls: active = growth percent below 10; inactive = the rest.

On to `COc1ccccc1NC(=O)Cn1cc(CN2CCN(c3ccnc4cc(Cl)ccc34)CC2)nn1`, for which the growth was 91.8% in [1]; 105% in test [2]; 93.2% in test [3]; 97.1% in test [4]; 71.8% in [5]; 73% in test [6]. The growth in test [7] was 83.9%; in test [8], 84.1%; in test [9], 112%; in test [10], 92.5%; in [11], 98%; in test [12], 66.8%. In addition, the growth in [13] was 102%; in [14], 95.3%; in test [15] it was 80.2%; in test [16] it was 94.8%; in test [17] it was -34.8% (active); in test [18] it was 70.8%.
Turning to `NC(=O)CCC(C(=O)O)N1C(=O)c2ccc(O)cc2C1=O` (stereo not drawn), the growth in test [1] was 101%; in [2] it was 119%; in test [3], 110%; in test [4], 100%; in test [5] it was 98.6%; in test [6], 107%. In addition, the growth is 111% in test [7]; 97.2% in [19]; 124% in [8]; 97% in [9]; 101% in [10]; 108% in [11]. For the same compound, the growth is 93.1% in test [12]; 114% in [13]; 93.1% in test [14]; 80% in [15]; 115% in [16]; 91.1% in [17]. In [18], the growth is 59.1%.
For the compound `CCCCCCCCn1ccc2cc(NC(=O)Cn3cc(CN4CCCCC4)nn3)ccc21`, the growth in test [1] was -40.7% (active); in test [2], -61.2% (active); in [3] it was -49.2% (active); in test [4], -53.6% (active); in [5], 54.6%; in test [6], -93% (active). In addition, the growth in [7] was -81.4% (active); in test [19] it was -80.3% (active); in test [8], -85.4% (active); in [9], 35.6%; in test [10] it was 85%; in [11], 34.5%. Also, the growth is -96.6% (active) in test [12]; 75.7% in [13]; 57.5% in test [14]; -45% (active) in test [15]; 97% in test [16]; 15.7% in [17]. Also, the growth in test [18] was 8.5% (active).
For `O=C(Cn1c(=O)sc2ccccc21)NNS(=O)(=O)c1ccccc1[N+](=O)[O-]`, the growth is 103% in test [1]; 99.3% in test [2]; 103% in test [3]; 97.9% in [4]; 96.2% in test [5]; 101% in test [6]. Further, the growth is 98.8% in test [7]; 96.4% in test [19]; 104% in test [8]; 103% in test [9]; 98.5% in test [10]; 109% in test [11]. The growth is 86.1% in test [12]; 104% in test [13]; 101% in test [14]; 85.2% in [15]; 110% in [16]; 102% in test [17]. In test [18], the growth is 101%.
In the case of `C=C1C(=O)O[C@H]2[C@H]1CC/C(COC(=O)CSCCSCC(=O)OC/C1=C/CC[C@@]3(C)O[C@H]3[C@H]3OC(=O)C(=C)[C@@H]3CC1)=C\CC[C@@]1(C)O[C@@H]21`, the growth in test [1] was -18.1% (active); in test [2], 0.0255% (active); in test [3] it was 55.9%; in test [4], 7.29% (active); in test [5] it was 1.19% (active); in test [6], 78.4%. Besides, the growth in test [7] is 25.6%; in test [19], -53.3% (active); in test [8], 4.71% (active); in test [9] it was 70%; in test [10], 11%; in test [11], -10.4% (active). Further, the growth in test [12] was 7.85% (active); in test [13], 16.6%; in test [14], 2.6% (active); in [15], 9.17% (active); in test [16], 88.7%; in test [17], -41.5% (active). Further, the growth in test [18] is -22.5% (active).
With `N#Cc1cccc(-c2c(-c3ccc4ccccc4c3)oc3ccccc3c2=O)c1`, the growth is 33.9% in test [1]; 10.9% in test [2]; 53.7% in test [3]; 45.6% in test [4]; 34.1% in test [5]; 31% in test [6]. In addition, the growth is 33.9% in [7]; 50.7% in test [19]; 58% in test [8]; 59.1% in test [9]; 52.7% in test [10]; 68.3% in [11]. Further, the growth is 51.4% in [12]; 73.1% in test [13]; 55.9% in test [14]; 45.5% in [15]; 43.4% in test [16]; 27.6% in test [17]. Also, the growth in test [18] was 31%.
In the case of `O=C1/C(=C/c2cccs2)SC(=S)N1CCCN1CCOCC1`, the growth is 83.6% in test [1]; 103% in [2]; 92.5% in [3]; 94.8% in test [4]; 75.5% in [5]; 95.3% in [6]. Moreover, the growth is 79.1% in [7]; 89.1% in test [19]; 95.8% in test [8]; 101% in test [9]; 94.8% in test [10]; 83.3% in [11]. Also, the growth in [12] was 82.4%; in [13], 122%; in test [14], 95.3%; in [15], 91.5%; in test [16], 72.2%; in test [17], 87.5%. Also, the growth in test [18] is 101%.
As for `COc1ccc(CC(C#N)c2cc3ccccc3[nH]2)cc1` (stereo not drawn), the growth in [1] is 91.5%; in test [2], 96.5%; in test [3], 92.8%; in test [4], 89.3%; in test [6] it was 91.6%; in test [7], 75%. In addition, the growth in test [19] was 92%; in test [8], 95%; in [9], 113%; in [10], 95.9%; in test [11], 92.7%; in [12], 61.5%. Moreover, the growth is 118% in test [13]; 93.9% in test [14]; 72.6% in test [15]; 84.2% in test [16]; -27.2% (active) in test [17]; 98.1% in test [18].
Turning to `CC1(C)CCC(S(=O)(=O)c2ccc3c(c2)/C(=N\O)c2cc(S(=O)(=O)N4CCC(O)(c5cccc(C(F)(F)F)c5)CC4)ccc2-3)CC1`, the growth in test [1] was 16.3%; in test [2], -80.1% (active); in test [3] it was -81.9% (active); in test [4], -98.6% (active); in test [5], -71.5% (active); in [6], -92.7% (active). Further, the growth in [7] was -84.9% (active); in test [8], -71.7% (active); in test [9], -90.2% (active); in [10] it was -33.4% (active); in test [11] it was 3.73% (active); in test [12], 45.6%. The growth was -35.7% (active) in test [13]; -13.3% (active) in test [14]; -37.7% (active) in test [15]; -51.5% (active) in test [16]; -58.4% (active) in test [17]; -69.2% (active) in [18].
Regarding `CCCCCCCCCCCCCCCC(N)c1ccccc1` (stereo not drawn), the growth in test [1] was -73.9% (active); in test [2], -65.3% (active); in test [3], 23.9%; in [4] it was -93.2% (active); in test [5], 5.14% (active); in test [6], 87.8%. In addition, the growth in test [7] is 79.2%; in [19] it was -100% (active); in test [8], 85.3%; in [9] it was 70.8%; in test [10] it was 25.3%; in test [11] it was 28%. Moreover, the growth in test [12] is 26.2%; in test [13] it was 52.2%; in [14], -50.3% (active); in test [15], 9.49% (active); in test [16] it was 60.8%; in [17] it was -1.76% (active). Further, in test [18], the growth was -38.6% (active).
Regarding `CN(C)CCCC1(c2ccc(F)cc2)OCc2cc(-c3cncc4ccccc34)ccc21` (stereo not drawn), the growth in test [1] is 38.3%; in test [2] it was 13.5%; in [3] it was 54%; in test [4], 3.14% (active); in test [5], 44.9%; in test [6], -88.8% (active). The growth in test [7] is 11.5%; in test [19] it was 19.3%; in test [8] it was -65% (active); in test [9], 58.7%; in test [10], 76.2%; in [11], 43.1%. The growth is 29.9% in [12]; 83.1% in [13]; 36.9% in [14]; 28.2% in test [15]; 34.1% in test [16]; 26.9% in test [17]. In addition, in test [18], the growth is 14.6%.
As to `CCSc1nc(NC)c2cc(-c3ccc(C(F)(F)F)cc3)ccc2n1`, the growth in test [1] was 95.5%; in test [2] it was 98.9%; in test [3], 97%; in test [4], 103%; in test [5], 94.9%; in [6], 97.9%. Moreover, the growth is 92.9% in test [7]; 106% in test [19]; 95% in [8]; 98.2% in [9]; 96.6% in test [10]; 95.1% in test [11]. The growth in test [12] was 92.2%; in test [13], 121%; in test [14], 97.6%; in test [15] it was 96.3%; in test [16], 112%; in test [17], 95.6%. In addition, in test [18], the growth is 93.4%.
For the compound `Cc1ccc(/C=N/Nc2nc(Nc3ccccc3)nc(-n3nc(C)cc3C)n2)cc1`, the growth was 25.2% in test [1]; 32.7% in [2]; 74.4% in test [3]; 33.8% in [4]; 31.1% in test [5]; -12.6% (active) in test [6]. Besides, the growth in test [7] was 44.9%; in [19], 32.6%; in test [8] it was 68.6%; in test [9] it was 32.6%; in test [10], 27.3%; in test [11] it was 48.9%. For the same compound, the growth in test [12] is 20.1%; in [13] it was 3.47% (active); in test [14], 35.5%; in [15], -21.1% (active); in test [16], 58.5%; in [17] it was 41%. For the same compound, the growth in test [18] was 42.3%.
As for `O=[N+]([O-])c1ccc(-c2nc(N3CCOCC3)c3c4c(sc3n2)CCCC4)cc1`, the growth in [1] was 97.8%; in [2] it was 94.8%; in test [3] it was 115%; in test [4], 102%; in [5], 101%; in test [6], 94.1%. Moreover, the growth in test [7] was 85.1%; in test [19], 86%; in test [8], 111%; in test [9], 95.6%; in test [10], 93.8%; in [11] it was 106%. Further, the growth in test [12] is 67.2%; in test [13] it was 105%; in test [14], 96.2%; in [15], 76.5%; in [16], 109%; in test [17], 101%. In [18], the growth was 86.4%.
